Calls of active or inactive are those of the source.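 How the source made its calls, unless noted: active means mean z-score across replicates of 1.96 or higher in either the MELAS or the Rieske mutant cell line; inactive means the rest.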
Assays:
[1] = viability loss with induced miR-34 in A549 – imaging, A549 dox-inducible miR-34, nuclei and caspase counts, primary screen (AID 1347080;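 active means compounds whose cell count with miR-34 switched on is under 0.7 times the count with it off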); details: A549 miR-34 inducible, Hoechst nuclei count, 48 h
[2] = MELAS cybrid and Rieske KO viability enhancers – cell-based, MELAS cybrids, Rieske KO mouse fibroblasts, CellTiter-Glo, primary screen (AID 1508586); details: low glucose;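 further: z relative to plate mean and SD of compound and empty wells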
[3] = stronger effect = lower value, cell number ratio, induced over uninduced
[4] = measured here: relative caspase fold change +Dox/-Dox
[5] = measured here: total cells with miR-34 induction, stronger effect = lower value
[6] = measured here: total cells without miR-34 induction
[7] = MELAS cybrid survival, CellTiter-Glo 48 h, stronger effect = higher value
[8] = Rieske KO mouse fibroblast survival, CellTiter-Glo 72 h
Further: test concentration not given here.

Row | Structure (SMILES) | fold change [1, 3] | fold change [1, 4] | cell count [1, 5] | cell count [1, 6] | z-score [2, 7] | z-score [2, 8]
1 | CC1(C)C=C(CN2CC(=Cc3ccc(F)cc3)C(=O)C(=Cc3ccc(F)cc3)C2)C(C)(C)N1O | 0.876 (inactive) | 0.446 | 6830 | 7800 | -0.493 (inactive) | -2.15
2 | C=CC(C)(O)CCC1[C@@]2(C)CCCC(C)(C)C2CC[C@@]1(C)O (some centres undefined) | 0.916 (inactive) | 0.879 | 8210 | 8970 | -0.292 (inactive) | -0.0842
3 | CCOC(=O)C(CCc1ccccc1)NC(C)C(=O)N1CCCC1C(=O)O (centres undefined) | 0.954 (inactive) | 0.968 | 7520 | 7880 | -0.0746 (inactive) | -0.409
4 | CN1CC(=O)N2C(c3ccc4c(c3)OCO4)c3[nH]c4ccccc4c3C[C@@H]2C1=O (some centres undefined) | 0.882 (inactive) | 0.922 | 6530 | 7410 | -0.417 (inactive) | 0.533
5 | CC1C[C@H]2[C@@H]3CC(F)C4=CC(=O)C=C[C@]4(C)[C@]3(F)C(O)C[C@]2(C)[C@@]1(O)C(=O)CO (some centres undefined) | 0.843 (inactive) | 1.01 | 4530 | 5380 | -0.358 (inactive) | -0.303
6 | Cc1[nH]c2ccccc2c1C1=C(NCCc2ccc(F)cc2)C(=O)N(C)C1=O | 0.916 (inactive) | 0.466 | 2210 | 2410 | -0.365 (inactive) | 1.08
7 | COC(=O)C1C(O)CC[C@H]2CN3CCc4c([nH]c5ccccc45)[C@@H]3C[C@H]12 (some centres undefined) | 0.892 (inactive) | 0.762 | 8840 | 9910 | -0.303 (inactive) | 0.721
8 | CC(C)(Cc1ccc2ccccc2c1)NCC(O)COc1cccc(Cl)c1C#N (centres undefined) | 0.92 (inactive) | 0.745 | 8560 | 9310 | -0.327 (inactive) | 0.584
9 | N#Cc1c(Oc2ccc(F)c(NC(=O)Cc3cccc(C(F)(F)F)c3)c2)ccc2nc(NC(=O)C3CC3)sc12 | 1.2 (inactive) | 0.284 | 2200 | 1840 | -0.453 (inactive) | 0.158
10 | NC(=O)c1noc(C(CCCC2CCCCC2)CC(=O)NO)n1 (centres undefined) | 0.791 (inactive) | 1.15 | 6790 | 8580 | -0.42 (inactive) | -1.85
11 | Brc1ccc(C2CN3CCSC3=N2)cc1 (centres undefined) | 0.957 (inactive) | 0.301 | 9050 | 9460 | -0.426 (inactive) | -0.0963
12 | CN(C)C(CCOc1cccc2ccccc12)c1ccccc1 (centres undefined) | 0.873 (inactive) | 1.7 | 6850 | 7850 | -0.416 (inactive) | 0.392
13 | CC(C)(C)NC(=O)C1CC[C@H]2[C@@H]3CC[C@H]4NC(=O)C=C[C@]4(C)[C@@H]3CC[C@]12C (some centres undefined) | 1.03 (inactive) | 1.3 | 8400 | 8170 | -0.417 (inactive) | 0.72
14 | Cc1onc(-c2c(Cl)cccc2Cl)c1C(=O)NC1C(=O)N2C1SC(C)(C)C2C(=O)O (centres undefined) | 0.869 (inactive) | 0.56 | 8500 | 9780 | -0.165 (inactive) | -0.146
15 | COc1cc(O)cc(C2CC(=O)c3c(O)cc(OC4OC(CO)C(O)C(O)C4OC4OC(C)C(O)C(O)C4O)cc3O2)c1 (centres undefined) | 0.921 (inactive) | 0.443 | 8090 | 8790 | -0.19 (inactive) | -0.0453
16 | NC(=O)Nc1cc(-c2cccc(F)c2)sc1C(=O)NC1CCCNC1 (centres undefined) | 1.01 (inactive) | 0.785 | 866 | 858 | -0.543 (inactive) | -2.7
17 | CCC(C)C(=O)OC1CC(C)C=C2C=CC(C)C(CCC3CC(O)CC(=O)O3)[C@H]21 (some centres undefined) | 1.2 (inactive) | 0.613 | 3590 | 2990 | -0.367 (inactive) | -1.71
18 | CN(C)C(=O)Nc1cccc(-c2ccc(N(C)C)cc2)c1 | 0.935 (inactive) | 0.582 | 7650 | 8180 | -0.267 (inactive) | -1.04
19 | CC(C)CC(NC(=O)C(CCc1ccccc1)NC(=O)CN1CCOCC1)C(=O)NC(Cc1ccccc1)C(=O)NC(CC(C)C)C(=O)[C@@]1(C)CO1 (some centres undefined) | 0.898 (inactive) | 1.94 | 778 | 867 | -0.243 (inactive) | -3.69
20 | CCCCNc1ncc(C(=O)NCc2ccc(-n3ccnc3)cc2)c(NC2CCC(O)CC2)n1 (centres undefined) | 1.3 (inactive) | 0.249 | 2450 | 1880 | 5.49 (active) | -1.88
21 | COc1cc2c(cc1Cc1cccc(Cl)c1F)c(=O)c(C(=O)O)cn2C(CO)C(C)C (centres undefined) | 0.611 (active) | 1.26 | 3970 | 6500 | -0.198 (inactive) | 0.532
22 | CC(C)c1ccc(NC(=O)Cn2cnc3c2c(=O)n(C)c(=O)n3C)cc1 | 0.933 (inactive) | 1.42 | 7540 | 8090 | 0.298 (inactive) | -0.444
23 | C[C@]12C=CC(=O)C=C1CC[C@H]1[C@@H]3CC(O)[C@@](O)(C(=O)CO)[C@@]3(C)CC(O)[C@]12F (some centres undefined) | 0.898 (inactive) | 0.627 | 5780 | 6430 | 0.159 (inactive) | -0.119
24 | COC1C(=O)[C@]2(C)C(OC)C[C@H]3OC[C@@]3(OC(C)=O)[C@H]2C(OC(=O)c2ccccc2)[C@@]2(O)CC(OC(=O)C(O)C(NC(=O)OC(C)(C)C)c3ccccc3)C(C)=C1C2(C)C (some centres undefined) | 1.03 (inactive) | 0.843 | 2690 | 2620 | 1.6 (inactive) | -0.148
